# Reference: PubChem BioAssay AID2685 (National Center for Advancing Translational Sciences (NCATS), 2010)
# About 2,100 (0.66%) of roughly 320,000 compounds were called active. Another 53% or so got no clear call; they are omitted. The call rests on the fitted dose curve; in most records, active means well fitted inhibition curve with a large enough effect in the signal ratio, with a control signal flat (not every such curve was filed as active); inconclusive means small, poorly fitted or top-dose-only effect, or effect the other way, or a change in a side signal; inactive means flat fitted curve, though single readings scatter; the % refers to the signal ratio. Shown is part of a subset that was picked to be rich in actives.
# Test: qHTS Assay for Lipid Storage Modulators in Drosophila S3 Cells;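 on cell number change: cells counted by Cell Tracker Red CMTPX staining in the red channel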; on lipid storage change, negative = inhibition: on the % scale 0 is the no-effect control and ±100 the full control effect
# Conditions: BODIPY lipid droplet fluorescence, 18-24 h, cells fed with added oleic acid; cell number change: measured here: cell count max response; series mostly up to 46.1 µM; lipid storage change, negative = inhibition: at the top concentration
# Summary of the method: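 Drosophila S3 cells loaded with oleic acid (400 uM, as added) and compounds at several concentrations; lipid droplets imaged by 488-nm laser-scanning cytometry, 500–530 nm intensity and object ratio to cell channel. Percent activity normalized to 20 uM Triacsin C.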
# Potency means the concentration at half of the fitted maximal effect.
Compound,Potency,cell number change [%],"lipid storage change, negative = inhibition",outcome
CN(C)c1ccc(NC(=O)CN2CCC(N3CCCCC3)CC2)cc1,23.1 µM (active),-25.9,,
O=C1/C(=C\c2ccco2)CCC/C1=C\c1ccco1,20.6 µM (active),-21.3,,
COc1ccc(Cl)cc1NC(=O)CN(C)CC(=O)N1CC(=O)Nc2ccccc21,1.3 µM (active),-5.42,,
O=C(COc1ccc(F)cc1)NCCCn1ccnc1,25.9 µM (active),-6.85,,
O=C(CN1CCNC(=O)C1)NCCc1ccc(Cl)cc1Cl,,-23.8,,inactive
COc1ccc2oc(C(=O)OC(C)C(=O)N3CCC(C)CC3)c(C)c2c1 (centres undefined),,-13.1,-4.24% (inactive),
Cc1ccsc1C(=O)NCCc1nnc2ccccn12,,18.3,-1.6% (inactive),
Cc1ccc(NC(=O)CCN2C(=O)c3ccccc3C2=O)c(C)c1,,5.45,-5.21% (inactive),
CCC(=O)Nc1ccc2c(c1)ncn2-c1ccc(C)cc1,,19.8,-1.57% (inactive),
CCOc1ccc(/C=C2/Sc3ccc(C(=O)N4CCOCC4)cc3N(C)C2=O)cc1OC,20.6 µM (active),-3.07,,
CC1(C)CC(=O)N(c2ccc(C#N)cc2)C(=O)C1,,-0.525,2.37% (inactive),
Cc1sc(-n2cccc2)c(C(=O)O)c1C,1.84 µM (active),-19.7,,
Cc1ccc(NC(=S)N2CCC(N(C)CC3CCCO3)CC2)cc1 (centres undefined),,14.9,,inactive
CCCNc1c(NS(=O)(=O)c2ccc(NC(=O)CC)cc2)c(=O)oc2ccccc12,,-23.3,,inactive
Cn1c(SCc2cccc(C#N)c2)nc2ccccc2c1=O,,7.25,3.49% (inactive),
CCOc1ccc(-n2ccc(=O)c(C(=O)Nc3ccc(S(=O)(=O)Nc4nccs4)cc3)n2)cc1,,-6.87,,inactive
COc1cccc(NC(=O)Cn2nnc(C(=O)Nc3ccccc3)c2N)c1,,-18.5,6.84% (inactive),
CC1(C)O[C@H]2CC(=O)OC[C@@]23C1CC(=O)[C@]1(C)C3CC[C@@]2(C)[C@H](c3ccoc3)OC(=O)[C@H]3O[C@]321 (some centres undefined),,,19% (inactive),
COc1cc(/C=C/C(=O)N2C(=O)c3cccc(N)c3C2=O)cc(OC)c1OC,5.17 µM (active),-14.5,,
O=C1OCCN/C1=C\C(=O)c1ccc(Cl)cc1,,19.7,4.76% (inactive),
Cc1cc(C)cc(N(CC(=O)NC2CCCCC2)C(=O)c2csnn2)c1,6.51 µM (active),3.85,,

Compound,Potency,cell number change [%],"lipid storage change, negative = inhibition",outcome
Cn1nnnc1SCC(=O)Nc1ccc(Cl)c(S(=O)(=O)N2CCOCC2)c1,,21.3,-1.86% (inactive),
COc1ccc(NC(=S)NC(=O)C2CCC2)cc1,,-5.57,,inactive
COc1ccc(NC(=O)COC(=O)Cc2cccs2)cc1OC,,-0.769,24.7% (inactive),
CC(=O)N1N=C(c2ccncc2)OC12CCCCCC2,,5.48,,inactive
CN1CCN(C(=O)c2ccc(Oc3ccc([N+](=O)[O-])cc3)cc2)CC1,,,,inactive
COc1ccc(CCNC(=O)CCCOc2cc(=O)n(C)c3ccccc23)cc1OC,,11.7,-2.82% (inactive),
CN(C)S(=O)(=O)Nc1ccccc1F,,-0.564,-12.4% (inactive),
O=c1oc(-c2ccccc2Br)nc2ccccc12,,-5.52,,inactive
CCOC(=O)c1cc(-c2ccccc2)nn1Cc1cc(CC)no1,,-20.2,3.3% (inactive),
CCC(C)(C)NC(=O)C(c1ccc(O)cc1)N(CCOC)C(=O)CCC(=O)Nc1nccs1 (centres undefined),,-13.3,-16.7% (inactive),
COc1ccc(NS(=O)(=O)c2ccc3c(c2)oc(=O)n3C)cc1Cl,,10.6,4.42% (inactive),
O=C(Cc1ccccc1F)Nc1ccc(S(=O)(=O)Nc2ncccn2)cc1,0.146 µM (active),16.8,,
COc1ccc(CNC(=O)C/C(C)=N/NC(=O)C23CC4CC(CC(C4)C2)C3)cc1,,9.74,3.76% (inactive),
COc1ccc(-c2csc3ncnc(N4CCN(S(=O)(=O)c5ccccc5C#N)CC4)c23)cc1,7.31 µM (active),-21.2,,
O=C(Cc1csc(NC(=O)Nc2ccc(Cl)cc2)n1)NC1CCCC1,,,,inactive [at 0.0737 µM]
COc1ccc(NC(=O)C(CC(C)C)NC(=O)C2CCCCC2)c(OC)c1 (centres undefined),,-5.85,-6.75% (inactive),
CC(Oc1ccc(-c2nnco2)cc1)C(=O)N1CCOCC1 (centres undefined),,6.36,,inactive
O=C1c2ccccc2C(=O)c2c1cccc2N1CCN(Cc2ccccc2)CC1,18.4 µM (active),,,
Cc1cccc(C)c1NC(=S)N(CCN(C)C)Cc1cccs1,,-10.3,0.695% (inactive),
Cn1cccc1/C=C(/C#N)C(N)=S,,0.988,10.6% (inactive),
O=C(NCc1csc2ccc(Cl)cc12)Nc1ccccc1,,-21.1,-4.18% (inactive),

Compound,Potency,cell number change [%],"lipid storage change, negative = inhibition",outcome
COc1ccc(C(C)=O)cc1CSc1nnc(SCc2cc(C(C)=O)ccc2OC)s1,,7.73,12.7% (inactive),
CCO[C@@H]1OC(C(=O)NCc2nc3ccccc3[nH]2)=C[C@H](C)[C@H]1CCCO,,-18.5,-29% (inactive),
COc1ccc(C(=O)NCc2nnc(SCC(=O)N3CCCC3)o2)cc1,,,,inactive
CN(C)S(=O)(=O)N1CCN(C(=O)c2ccccc2Cl)CC1,,,,inactive
CS(=O)(=O)N(CC(=O)Nc1ccccc1-c1ccccc1)c1ccccc1,,6.57,3.31% (inactive),
O=[N+]([O-])c1ccc2c(c1)c1ccccc1n2CCO,,0.129,-5.42% (inactive),
COc1ccccc1Nc1nnc(SCC(=O)NC2CC2)s1,,-14.3,2.29% (inactive),
O=C(NNC(=O)c1ccc(Br)s1)NC1CCCCC1,,8.62,2.2% (inactive),
N#Cc1ccc(C(CC(=O)O)N2Cc3ccccc3C2=O)cc1 (centres undefined),,6.48,1.6% (inactive),
CCN(CC)CCCNC(=O)CSc1nc(-c2ccc(F)cc2)cc(C(F)(F)F)n1,,4.94,0.643% (inactive),
Oc1ccc2ccccc2c1C=Nc1ccc(N2CCOCC2)cc1,,,,inactive
CSCC[C@H](NC(=O)Nc1cccc(Br)c1)C(=O)O,,8.72,-5.56% (inactive),
Cc1nnc(-c2cccc(C(F)(F)F)c2)nc1N1CCOCC1,,,,inactive
Cc1cccc(N2C(=O)CC(N(C(=O)c3ccco3)c3cccc(C)c3)C2=O)c1 (centres undefined),,1.21,,inactive
COc1cc(Cl)c(S(=O)(=O)NCCCn2ccnc2)cc1Cl,,29,-3.68% (inactive),
COc1ccccc1NC(=O)NNC(=O)C(C)Oc1ccc2ccccc2c1 (centres undefined),,7.76,6.71% (inactive),
CC(C)[C@H](NS(=O)(=O)c1ccc(Cl)cc1)C(=O)OCC(=O)c1c(N)n(C)c(=O)n(C)c1=O,29.1 µM (active),-5.89,,
CCOC(=O)COc1ccc(Br)cc1/C=C\c1[nH]c(=O)[nH]c(=O)c1[N+](=O)[O-],20.6 µM (active),-21.8,,
Cc1cc(Nc2ccc(Cl)cc2)nc(-c2ccccc2O)n1,,25.5,-7.33% (inactive),
